ANO1 activ: activators or potentiators of mouse TMEM16A chloride channel; Q8BHY3; HEK293 TMEM16A/YFP-H148Q/I152L, iodide quench fluorescence; active compounds read low; B-score at 10 µM; 340,000 tested, 0.3% active; AID 623877;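 active means fluorescence-ratio B-score plate-corrected deviation score at least 3 library SD below zero, with starting fluorescence score within 5 deviations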;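 further: channel opened by trigger with iodide after compound preincubation; score built on the fluorescence ratio of max minus min over baseline; more negative score means more quench and so TMEM16A activation or potentiation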
HDAC3 inhib: blocks human histone deacetylase 3; 320,000 tested, 0.15% active; AID 2718; O15379; recombinant HDAC3, fluorogenic peptide/trypsin coupled, fluorescence; inhibition, % at 8.3 µM; in the data active means inhibition above about 26%, passing the limit was not always enough; inconclusive means no clear call, values can overlap the other calls
Target sequence (O15379 whole entry, looked up): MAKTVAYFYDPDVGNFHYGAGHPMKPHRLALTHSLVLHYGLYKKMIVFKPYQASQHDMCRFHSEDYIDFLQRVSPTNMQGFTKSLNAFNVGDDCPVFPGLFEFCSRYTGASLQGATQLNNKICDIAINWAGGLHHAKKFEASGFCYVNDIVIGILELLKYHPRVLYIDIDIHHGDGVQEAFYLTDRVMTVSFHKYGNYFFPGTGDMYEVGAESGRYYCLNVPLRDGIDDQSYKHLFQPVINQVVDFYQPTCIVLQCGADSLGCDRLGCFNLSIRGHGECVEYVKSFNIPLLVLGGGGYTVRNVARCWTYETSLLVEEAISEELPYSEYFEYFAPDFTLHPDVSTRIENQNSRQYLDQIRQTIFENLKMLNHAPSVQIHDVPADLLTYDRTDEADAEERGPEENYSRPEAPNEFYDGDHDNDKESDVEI
CHT block: inhibits the human high affinity choline transporter. B-score at 10 µM. 310,000 tested, 0.86% active. CHT-expressing cells, membrane potential dye, choline response; active compounds read low. Q9GZV3. AID 488975;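 active means B-score over 3 SD under the library average, and starting fluorescence ratio not unusually high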;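 further: choline stimulus applied at its EC90 after an EC20 pre-addition; B-score computed on integrated fluorescence ratio after choline addition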
TMEM16A inh: inhibitors of mouse TMEM16A calcium-activated chloride channel. HEK293 TMEM16A/YFP iodide influx fluorescence, ionomycin. Q8BHY3. normalized B-score (activity score, 25-100; higher = stronger inhibition) at 10 µM. 310,000 tested, 1.2% active;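 active means ratio plate-corrected score three or more library SD toward inhibition, starting fluorescence score within five deviations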;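 further: score derived from kinetic fluorescence span divided by baseline fluorescence per well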
CHT allo act: allosterically activates the human high affinity choline transporter | Q9GZV3 | CHT-expressing cells, membrane potential dye, choline EC20; active compounds read high; LV-AA mutant CHT in HEK293 cells | B-score at 10 µM | 310,000 tested, 0.49% active | AID 488977;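 active means initial fluorescence not abnormally high and integrated response B-score, plate-corrected, over 3 SD above library mean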
PHOSPHO1 inh: blocks human PHOSPHO1 phosphatase activity. 290,000 tested, 1.1% active. recombinant PHOSPHO1, absorbance phosphatase assay. inhibition, % at 13.3 µM; in the data active means inhibition above about 60%
A number is an active result; – = inactive; ? = inconclusive; · = not tested or not shown. Rows were chosen to be rich in hits. Some 3.2% of all compounds tested hit in one or more screens of this group.

SMILES	ANO1 activ	HDAC3 inhib	CHT block	TMEM16A inh	CHT allo act	PHOSPHO1 inh
CCOc1ccc(-c2cc(C)[n+](CCc3ccc(OC)c(OC)c3)c(-c3ccc(OCC)cc3)c2)cc1	–	–	–	25	–	–
O=C1NC(=O)[C@]2(Cc3ccccc3N3CCN(c4ccccc4)CC32)C(=O)N1Cc1ccccc1 (stereo partly specified)	–	–	–	–	–	72
CCOC(=O)/C(CCCN(CC)CC)=N\O	–	–	–	–	–	95
Oc1ccc(/C=N/NP(=S)(c2ccccc2)c2ccccc2)c(O)c1O	–	–	–	–	–	84
O=C(c1ccc(F)cc1)C(Cc1ccccc1)N1CCCCC1 (stereo unspecified)	–	–	–	–	–	–
COCCCN1Cc2ccccc2C1=N	–	–	–	–	–	–
Cc1ccc(N2C(=O)NC(=O)/C(=C\c3cc(C)n(-c4sc5c(c4C#N)CCCC5)c3C)C2=O)cc1	–	·	–	25	–	–
CN1CCN(c2ccc([N+](=O)[O-])c3cccnc23)CC1	–	–	–	–	7.1	–
COc1cc2c(cc1OC)-c1c(OC)c(OC)cc3c1C(C2)N(C)CC3 (stereo unspecified)	–	–	–	–	8.4	–
NC(=O)c1cc([N+](=O)[O-])cc([N+](=O)[O-])c1	–	·	·	·	·	·
O=c1c2cc([N+](=O)[O-])ccc2nc(CN2CCOCC2)n1-c1ccccc1F	·	·	·	·	·	–
C=CCN1C(=O)/C(=C/c2cccs2)C(=O)NC1=S	–	–	–	–	–	–
COC(=O)C1=Nc2ccccc2/C1=C\c1c(O)n(C)c(=O)n(C)c1=O	–	–	–	–	–	–
CCOC(=O)c1c(C=O)c2ccccc2n1Cc1ccccc1F	–	–	–	–	–	–
CCC1(O)CCC2C3CCC4=CC(=O)CCC4C3CCC21CC (stereo unspecified)	-4.8	·	·	·	·	·
COc1ccc(C2C(C(=O)N3CCC4(CC3)OCCO4)CC(=O)N2c2ccc(OC)cc2)cc1 (stereo unspecified)	–	–	–	–	–	–
Oc1c(Br)cc(Br)cc1Oc1ccc(Br)cc1Br	·	–	–	100	–	–
Cc1nc2cc([N+](=O)[O-])ccc2c(=O)n1-c1ccc(Br)cc1	-13	–	–	–	–	–
CC(NCc1ccc(Cl)c(Cl)c1)C(O)c1ccccc1 (stereo unspecified)	–	–	–	–	–	–
Cc1ccc2c(c1)CC1(CN2C)C(=O)NC(=O)N(c2cc(C)ccc2C)C1=O (stereo unspecified)	–	–	–	25	–	–
Cn1c(O)c(/C=C2\C=Nc3ccccc32)c(=O)n(C)c1=O	-4.8	–	–	–	–	·
CCCCc1cc(=O)oc2cc(OCC(=O)N3C[C@H]4C[C@@H](C3)c3cccc(=O)n3C4)c(Cl)cc12	–	–	–	–	–	–
C=C(C)CSc1nnc([C@@H](N)Cc2c[nH]c3ccccc23)o1	–	–	–	–	–	89
O=C1C2CCCN2C(c2ccccc2)N1c1ccccn1 (stereo unspecified)	–	–	–	–	–	–
CCc1ccc(CNCCc2ccccc2F)cc1	–	–	–	–	–	–
SMILES	ANO1 activ	HDAC3 inhib	CHT block	TMEM16A inh	CHT allo act	PHOSPHO1 inh
O=C1NC(=S)N(Cc2ccco2)C(=O)/C1=C\c1cccs1	·	·	·	·	·	77
CCCCn1c(O)c(C(CC)=Nc2ccc(OC)cc2OC)c(=O)[nH]c1=O	–	–	–	25	–	–
CC(C)(C)c1cc([N+](=O)[O-])cc(C(C)(C)C)c1O	·	–	–	100	–	–
CNC1(c2ccccc2Cl)CCCCC1=O (stereo unspecified)	–	·	·	·	·	·
c1ccc2c(c1)[IH]c1ccccc1-2	-5.8	·	·	·	·	·
Cc1ccc(NC(=O)CN2C(=O)CN=C(c3ccccc3)c3cc(Cl)ccc32)cc1	–	·	–	–	–	–
NC(N)=N/N=C/c1cn(-c2ccccc2)nc1-c1cccs1	–	–	–	100	–	–
CSc1ccc(C(=O)C2CCCN(Cc3cnc(SC)nc3)C2)cc1 (stereo unspecified)	–	–	–	25	–	–
CC(=O)OC(C)(C)/C=C/C(=O)C(C)(O)C1[C@H](O)C[C@@]2(C)C3CC=C4C(CC[C@@H](O)C4(C)C)[C@]3(CO)C(=O)C[C@]12C (stereo partly specified)	–	–	–	–	8.7	–
O=C(O)c1cccc2c1NC(C(=O)O)C1CC(Sc3ccccc3[N+](=O)[O-])C(Cl)C21 (stereo unspecified)	–	–	–	–	–	62
CCCC[N+]1(C)[C@@H]2CC(OC(=O)[C@H](CO)c3ccccc3)C[C@H]1[C@@H]1O[C@@H]12 (stereo partly specified)	-10	–	–	–	–	–
O=C(CCCN1CCC2(CC1)C(=O)NCN2c1ccccc1)c1ccc(F)cc1	-11	–	–	25	–	–
COc1nc2ccccc2c(=O)n1-c1ccc(C)cc1	–	–	–	–	–	–
O=C(O)CSC(=S)N1CC2CC(C1)c1cccc(=O)n1C2 (stereo unspecified)	–	?	–	–	–	–
CC(=O)[C@@]1(O)CC[C@H]2[C@@H]3CC=C4C[C@@H](O)CC[C@]4(C)[C@H]3CC[C@@]21C	–	–	–	–	–	–
Cc1ccc(NP(=O)(Oc2ccccc2F)Oc2ccccc2F)cc1C	–	30	–	–	–	–
COC(=O)C1=C(c2ccc(F)cc2OCc2ccccc2)C[C@@H]2CC[C@H]1N2C(=O)NCCOc1ccc(OC)cc1	–	–	·	·	·	·
CCN1CCN(S(=O)(=O)c2cnc(Cl)c(Br)c2)CC1	–	–	–	–	–	–
CN1C(=O)NC(=O)[C@]2(Cc3ccccc3N3CCN(c4ccccc4)CC32)C1=O (stereo partly specified)	–	–	–	–	–	65
CCOP(=O)(OCC)c1ccc(OP(=O)(c2cccc([N+](=O)[O-])c2)c2cccc([N+](=O)[O-])c2)cc1	–	57	–	–	–	–
Cc1ccc(S(=O)(=O)Nc2cc(C(=O)N3CCC4(CC3)OCCO4)ccc2N2CCCCC2)cc1	–	–	–	–	–	–
Cc1nc2ccccc2c(=O)n1-c1ccc([N+](=O)[O-])cc1	–	–	–	–	–	–
CN[C@@H]1C[C@@H](c2ccc(Cl)c(Cl)c2)c2ccccc21	·	–	–	25	–	–
CCC(=NCCCN1CCOCC1)c1c(O)n(-c2ccccc2C)c(=O)[nH]c1=O	–	–	–	–	–	–

From PubChem
